# PrPC surface inh: inhibitors of human cell surface prion protein PrPC; AID 720596; 370,000 tested, 0.43% active; inhibition, % at 13.8 µM; P04156; TR-FRET read-out; in the data active = inhibition above about 24%; also: 0% = median of the test wells and 100% = reference compound wells
# 3CLpro inhibitor: SARS-CoV 3CLpro protease inhibition; recombinant SARS-CoV 3CLpro, quenched FRET peptide cleavage; inhibition, % at 6 µM; 290,000 tested, 0.14% active; AID 1706; in the data active = inhibition above about 12%
# SSB-PriA inh: K. pneumoniae PriA-SSBct interaction inhibition; AlphaScreen SSBct-PriA binding, biotinylated peptide; 430,000 tested, 0.6% active; inhibition, % at 33 µM; in the data active = inhibition mostly above about 37%, no sharp cut-off; inactive = mostly below about 20%;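 also: plate controls were negative control peptide for no effect and reference peptide for full effect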
# PrP UTR inh: suppresses PrP 5' UTR mRNA reporter expression; cell-based PrP 5' UTR mRNA reporter, plate reader; inhibition, % (no concentration beside the values); 340,000 tested, 0.35% active; AID 488862; in the data active = inhibition above about 52%; also: 0 = median of the neutral control wells
# BJeLR lethal: BJeLR cell viability loss; BJeLR (HRASV12) viability, CellTiter-Glo ATP luminescence, 48 h; 300,000 tested, 0.17% active; AID 1554; inhibition, % (no concentration beside the values); in the data active = inhibition above about 50%
# PrPC confirm: cell surface PrPC inhibition, TR-FRET confirmation; inhibition, % at 13.8 µM; 1,500 tested, 65% active; cell surface PrPC level; shares compounds with PrPC surface inh; in the data active = inhibition above about 25%
# LD9 tox: kills or reduces viability of LD9 cells in PrPc counter-screen | shares compounds with PrPC surface inh | LD9 cells cytotoxicity, luminescence viability | inhibition, % at 13.8 µM | 1,500 tested, 29% active | AID 743201; in the data active = inhibition above about 9.5%
# Active calls of the source: *; . = not tested or not shown; ! = not active in a repeat. A selection: hits, their analogues and other compounds. The true share with any hit is near 1.2%.
SMILES,PrPC surface inh,3CLpro inhibitor,SSB-PriA inh,PrP UTR inh,BJeLR lethal,PrPC confirm,LD9 tox
COc1ccccc1NC(=O)CSc1ncnc2c1oc1ccccc12,26*,-8,-30,-15,3,20,0
CC[C@@H]1C[C@H]2CC[C@H](O2)[C@H](C)C(=O)O[C@@H](C)C[C@@H]2CC[C@@H](O2)[C@@H](C)C(=O)O[C@H](C)C[C@H]2CC[C@H](O2)[C@H](C)C(=O)O[C@@H](C)C[C@@H]2CC[C@@H](O2)[C@@H](C)C(=O)O1,39*,.,.,.,.,56*,55*
COC(CNS(=O)(=O)CC12CCC(CC1=O)C2(C)C)c1cccc(F)c1 (stereo not given),.,.,2,.,.,.,.
c1cnc2c(c1)ccc1cccnc12,25*,0,102*,2,56*!,25*,14*!
O=C(O)c1cccc(N=Cc2ccc(O)c([N+](=O)[O-])c2)c1,.,.,-4,.,.,.,.
Cc1cccc(-n2ncc3c(=O)n(CC(=O)Nc4ccc(OC(F)(F)F)cc4)cnc32)c1C,.,.,-22,.,.,.,.
CC(C)c1nc(SCC(=O)Nc2nc3c(s2)CCCC3)c2ccccc2n1,60*,4,-6,-9,0,75*,-1
COc1ccc(C(=O)Nc2nc3c(s2)CCCC3)cc1S(=O)(=O)N1CCCc2ccccc21,28*,0,6,5,21,24,5
CCCCCCCCCCCCc1ccc(O)c2ncccc12,.,.,33,.,.,.,.
O=C(Nc1ccc(F)cc1)Nc1nc(C(=O)NCC2CCCO2)cs1 (stereo not given),.,.,-6,.,.,.,.
CCN(CC(=O)Nc1c(F)cccc1F)C(=O)c1cc(-c2cccs2)nn1-c1ccccc1,25*,.,-6,-20,0,28*,-8
CC(=NNC(=O)c1ccc(CSc2nncn2C)cc1)c1ccc2ccccc2c1,.,.,-2,.,.,.,.
CCOc1ccc(-n2nc3c(=S)[nH]nc(C)c3c2C)cc1,92*,0,-16,-5,6,125*,-4
COc1ccc(S(=O)(=O)N2CCOC23CCN(C(=O)c2ccc(Cl)cc2Cl)CC3)cc1,53*,-2,-4,-16,11,47*,2
O=C1CCC(=O)N1c1ccc(S(=O)(=O)Nc2ccc(F)cc2)cc1,.,.,-9,.,.,.,.
NC(=O)CSc1nc2sc3c(c2c2ncnn12)CCCC3,47*,-2,-12,-14,-14,47*,-4
O=C(O)c1cccc(NS(=O)(=O)c2ccc3c(c2)OCCO3)c1,.,.,-10,.,.,.,.
CCC(C)(C)n1nnnc1CN1CCC(c2nc3ccc(C)cc3[nH]2)CC1,33*,3,1,-5,-11,32*,1
Cc1cc(C)cc(OCC(=O)N2N=C(c3cccnc3)CC2(O)C(F)(F)F)c1 (stereo not given),7,4,-4,-4,3,.,.
CN1C2CCC1CC(=NO)C2,84*,2,-9,-9,9,5,0
CC(=O)Nc1nc(COc2ccccc2)cs1,11,0,4,-57,22,.,.
CN(C)CCN(C(=O)c1ccc2ccccc2c1)c1nc2cc3c(cc2s1)OCO3,3,.,.,.,.,.,.
COC(=O)c1ccc(NC(=O)CC2CCCCN2S(=O)(=O)c2cccs2)cc1 (stereo not given),.,.,25,.,.,.,.
FC(F)Oc1ccc(C=Nc2c(-c3ccc(OC(F)F)cc3)nc3n2CCS3)cc1,.,.,25,.,.,.,.
Cc1cc(C)cc(CC(Cc2nc3ccccc3[nH]2)c2nc3ccccc3[nH]2)c1 (stereo not given),28*,-2,17,-5,-1,30*,1
SMILES,PrPC surface inh,3CLpro inhibitor,SSB-PriA inh,PrP UTR inh,BJeLR lethal,PrPC confirm,LD9 tox
O=C(/C=C/c1ccc2c(c1)OCO2)NCCS(=O)(=O)N1CCc2ccccc2C1,.,.,2,.,.,.,.
Oc1ccc(-c2ccc(O)c3ncccc23)c2cccnc12,.,.,51,.,.,.,.
NC(=O)c1nn(-c2cccc(Cl)c2)c(=O)cc1O,49*,-1,-13,-11,-7,49*,-8
COc1ccc(CC(=O)Nc2ccc(N3CCN(c4ccc(OC)cc4)CC3)c(C#N)c2)cc1,25*,-3,23,0,-2,40*,13*
CCSc1cccc(C(=O)Nc2nc3ccc(S(N)(=O)=O)cc3s2)c1,.,.,-9,.,.,.,.
CN=C(Nc1cccc(Cl)c1)SC1CC(=O)N(c2ccc(OC)cc2)C1=O (stereo not given),30*,2,-7,-19,-1,2,-2
N#CC(C(=O)C12CC3CC(CC(C3)C1)C2)c1nc2ccccc2[nH]1 (stereo not given),35*,-3,-7,-27,7,24,0
S=c1nc[nH]c2c1[nH]c1ccccc12,135*,0,2,-24,-2,142*,-1
COc1ccc(NC(=O)c2cccc(Oc3ccccc3)c2)cn1,26*,2,-15,-26,10,10,1
Cc1ccc(S(=O)(=O)/N=C2\C=C(Nc3ccc(O)cc3)C(=O)c3ccccc32)cc1,.,.,.,-30,.,.,.
COCc1cc(C)nc(SCc2ccccc2Cl)c1C#N,25*,1,-6,-4,-18,7,-4
CN(C)c1ccc(Nc2ncnc3ccc(Br)cc23)cc1,2,2,7,-5,2,.,.
CCOC(=O)NN=Cc1ccc(-c2cccc(C(F)(F)F)c2)o1,.,.,-8,.,.,.,.
CNC(=O)OCc1nc(SSC(C)(C)C)n(C)c1COC(=O)NC,50*,.,-9,-20,.,23,92*
Cc1ccc(-n2nc3c(SCCN4CCOCC4)nnc(C)c3c2C)cc1,33*,-2,-7,1,-21,56*,-4
CCOC(=O)c1c(C)n(-c2ccccc2)c2ccc(O)cc12,27*,3,-17,-4,4,-2,-8
COc1ccc2c(C)c(C(=O)O)oc2c1,28*,-3,-5,-23,-18,30*,-1
COc1ccc(-c2csc(NC(=O)c3ccccc3NS(=O)(=O)c3ccc(F)c(F)c3)n2)cc1,32*,7,8,-35,16,44*,38*
c1cncc(-c2nnc(-c3csc4c3CCCC4)o2)c1,.,.,-15,.,.,.,.
CCc1nc(SCC(=O)NNC(=O)C2CCCCC2)c2ccccc2n1,60*,1,-21,-14,5,114*,-9
O=C1C([C@@H](c2cccc(Br)c2)N2CCc3ccccc3C2)Sc2nc(-c3ccco3)nn21 (stereo not given in full),.,.,14,.,.,.,.
CCO[C@H]1OC(C(=O)NCc2ccccc2)=C[C@@H](c2ccc(C(F)(F)F)cc2)[C@@H]1CCCO,6,1,2,-2,-22,.,.
Cn1c(SCC(=O)N2CCN(c3ccccc3F)CC2)nc2c(-c3ccccc3)csc2c1=O,.,.,-6,.,.,.,.
Fc1ccc(NC(=S)Nc2nccs2)cc1,32*,0,13,-54,7,20,5
COc1ccc(C(CC(=O)O)NC(=O)c2sc3ccccc3c2Cl)cc1 (stereo not given),34*,7,-17,-16,1,38*,-4
